This is an account of results in PubChem BioAssay (NCATS).

Results filed as inconclusive are left out. Entries that show only a call come without a potency. A number with no mark means an inactive call. The source made the active and inactive calls. Calls follow the shape of the dose curve; as a rule, active = well fitted inhibition curve with a large enough effect; inconclusive = small, poorly fitted or top-dose-only effect; inactive = flat fitted curve, though single readings scatter.
Potency is read from the fitted curve at half-maximal effect.

A short description of the test: P-glycoprotein substrates identified in KB-8-5-11 adenocarcinoma cell line, qHTS therapeutic library screen (AID 1346987). Also: nearly all actives have a fitted effect of over 65% in size. The settings on record: KB-8-5-11 (P-gp overexpressing) viability, CellTiter-Glo, 72 h; series mostly up to 44.5 µM. The method in brief:
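Human cervical adenocarcinoma KB-8-5-11 cells, selected in colchicine to over-express P-gp and assayed without it, were exposed for 72 h to titrated compounds. An ATP-based luminescent viability signal gave AC50.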
(In general: qHTS replaces the single test concentration by a dilution series.)
Take `COc1cc(C)c(C(=O)O[C@H]2[C@@H](OC(C)=O)[C@H](n3ccc(=O)[nH]c3=O)O[C@@H]2CO)c(OC)c1`: the Potency entry was “inactive”.

With `CC(C)=CCC[C@](C)(O[C@@H]1O[C@H](CO[C@@H]2O[C@H](CO)[C@@H](O)[C@H](O)[C@H]2O)[C@@H](O)[C@H](O)[C@H]1O)C1CC[C@]2(C)[C@@H]1[C@H](O)CC1[C@@]3(C)CC[C@H](O[C@@H]4O[C@H](CO)[C@@H](O)[C@H](O)[C@H]4O[C@@H]4O[C@H](CO)[C@@H](O)[C@H](O)[C@H]4O)C(C)(C)[C@@H]3CC[C@]12C` (some centres undefined), the activity change, negative = cytotoxicity was -1.53% [at 9.29 µM].

For `CC1=CC(=O)CC2C1(O)CCC(C)C21CC(c2ccoc2)OC1=O` (centres undefined), the Potency entry is “inactive”.

In the case of `C/C=C/C=C/C(O)=C1\C(=O)[C@]2(C)C3C(C(=O)CC/C=C/C)=C(O)C4(C)C1[C@]1(C)O[C@@]4(O)[C@@]3(C)O[C@@]12O`, the Potency entry was “inactive”.

As for `Cc1ncc(CCCN(C)C)cc1Nc1ncc2c(n1)-c1ccc(C(F)(F)F)cc1NC(=S)C2`, the Potency is 65.1 nM (active).

Turning to `O=C(Nc1ccc(S(=O)(=O)Nc2ccccc2Cl)c(Cl)c1)c1ccccn1`, the Potency result is “inactive”.

For the compound `O=C(CC(c1ccccc1)c1ccccc1)N1CCN(C(c2ccccc2)c2ccccc2)CC1`, the Potency is 16400 nM (active).

With `CNC(=O)c1ccccc1Nc1nc(Nc2ccc(N3CCNCC3)cc2)ncc1Cl`, the Potency was 461 nM (active).

Regarding `C=C(C(=O)O)[C@@H]1CC[C@@]2(C)CC[C@H](O)[C@@]2(C(C)=O)C1`, the Potency entry is “inactive”.
